Assay outcomes as filed in PubChem.
Shown are actives, neighbours in structure and some others; about 5.4% of the full set was active somewhere.
12-hLO inh: blocks human 12-lipoxygenase activity; P18054; purified 12-hLO, xylenol orange hydroperoxide absorbance; hit rate 0.12% among 150,000; Potency, µM (top dose mostly 57.1 µM), for inactives: top-dose activity change, negative = inhibition, actives largely listed as inhibitors; note: potency is the fitted concentration of half-maximal effect; nearly all actives have a fitted effect of over 55% in size
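Hydroperoxide formation by human 12-lipoxygenase from 40 uM arachidonic acid was followed colorimetrically via ferric-xylenol orange complex, using the 573/405 nm absorbance ratio. Enzyme concentration was 150 nM, with 30 min reaction at room temperature.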
IMPase cell inh: IMPase inhibition in cells | CHO-M1 cells, IP1 accumulation, HTRF TR-FRET ratio | 120,000 tested, under 10 active | inhibition (IP1 accumulation), % at 46.1 µM | P97697; active = well fitted curve in the direction sought with a large enough effect in the signal ratio, not every such curve was filed as active; inconclusive = small, poorly fitted or top-dose-only effect, or a change in a side signal; inactive = no such curve, though single readings can be large or run the other way; the % refers to the signal ratio;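 note: cells stimulated with carbachol in lithium chloride buffer; plate controls were DMSO basal wells for no effect and reference inhibitor wells for full effect; higher means more IMPase inhibition seen as more IP1 and lower FRET ratio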
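Seeded CHO-M1 cells were dosed with compound at up to 46 uM, stimulated with carbachol for 30 min, then lysed in IP-One detection reagents. Higher IP1 lowers the TR-FRET signal.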
IMPase Li cell: IMPase inhibition in cells with lithium potentiation; Potency, µM (top dose mostly 59.4 µM), for the others: at the top dose activity, negative = IMPase inhibition, most hits filed as inhibitors; CHO-M1 cells, IP1 TR-FRET (IP-One), carbachol + lithium; AID 1457; hit rate 0.35% among 210,000;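 note: IP1 builds up when IMPase is blocked and the TR-FRET signal falls; potency is the fitted concentration of half-maximal effect; plate controls were basal vehicle for no effect and high inhibitor control for full effect; nearly all actives have a fitted effect of over 50% in size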
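IP1 accumulation measured by competitive TR-FRET in lysed CHO-M1 cells after 30 min compound exposure at 37C, with a small lithium addition to potentiate weak responses. Hill-equation AC50 from ratio and donor-channel data.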
ALOX15B inhib: blocks human 15-lipoxygenase 2 activity | O15296 | purified 15hLO-2, xylenol orange hydroperoxide absorbance | Potency, µM (top dose mostly 57.1 µM), without a hit: at the top dose activity change, negative = inhibition, most hits filed as inhibitors | hit rate 0.56% among 110,000 | AID 881; note: potency is the fitted concentration of half-maximal effect; nearly all actives have a fitted effect of over 60% in size
Target sequence (O15296 whole entry, looked up): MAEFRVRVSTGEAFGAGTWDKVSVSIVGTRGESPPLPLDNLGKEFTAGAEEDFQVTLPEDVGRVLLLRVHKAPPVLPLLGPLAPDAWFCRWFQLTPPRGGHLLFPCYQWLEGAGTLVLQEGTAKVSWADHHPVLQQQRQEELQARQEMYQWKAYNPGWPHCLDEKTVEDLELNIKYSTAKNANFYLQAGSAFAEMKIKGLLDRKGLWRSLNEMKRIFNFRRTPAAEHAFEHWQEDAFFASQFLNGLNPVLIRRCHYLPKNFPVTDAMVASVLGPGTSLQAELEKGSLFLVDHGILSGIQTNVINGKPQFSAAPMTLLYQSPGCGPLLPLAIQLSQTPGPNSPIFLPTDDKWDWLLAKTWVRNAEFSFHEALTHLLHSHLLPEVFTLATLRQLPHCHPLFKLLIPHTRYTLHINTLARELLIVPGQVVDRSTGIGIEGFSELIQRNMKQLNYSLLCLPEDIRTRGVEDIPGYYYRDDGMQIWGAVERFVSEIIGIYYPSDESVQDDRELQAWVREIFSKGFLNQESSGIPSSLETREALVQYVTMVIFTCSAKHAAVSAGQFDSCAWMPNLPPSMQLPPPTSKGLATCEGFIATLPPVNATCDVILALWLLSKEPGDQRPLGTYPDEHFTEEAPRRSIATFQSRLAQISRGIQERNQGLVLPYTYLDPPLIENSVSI
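Screening format was qHTS against 50 nM purified 15hLO-2 in Hepes pH 7.5 with detergent. Activity follows hydroperoxide formation from 45 uM arachidonic acid, measured as 573:405 nm absorbance ratio of the ferric-xylenol orange complex.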
HPGD inh: blocks human HPGD enzyme activity. P15428. hit rate 4.3% among 150,000. AID 894. purified HPGD, NADH fluorescence kinetic, PGE2 substrate. Potency, µM, for inactives: at the top dose activity change, negative = inhibition, hits mostly inhibitors; active = well fitted inhibition curve with a large enough effect, not every such curve was filed as active; inconclusive = small, poorly fitted or top-dose-only effect, or another doubt; inactive = no such curve, though single readings can be large or run the other way; note: potency is the fitted concentration of half-maximal effect
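NADH formation kinetics: reaction with 30 uM PGE2 and 1 mM NAD+ (final), 20 nM enzyme, Tris-HCl pH 8 with Tween 20, after 15 min compound preincubation at room temperature. Fluorescence change, last versus first of five reads.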
PNC assembly inh: perinucleolar compartment assembly inhibition; hit rate 3.1% among 140,000; activity change (PNC), negative = inhibition, % at 10 µM; PC3M PTB-GFP, PNC prevalence imaging, 16 h; stronger effect = lower value; AID 2417;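 active = readout at or below -70, meaning at least 70% loss of cells showing the perinucleolar compartment, a nuclear body marking cancer cells; inconclusive = readout between -30 and a set limit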;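 note: plate controls were DMSO wells for no effect and camptothecin positive control wells for full effect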
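Read-out is percentage of cells bearing a perinucleolar compartment, from automated 20x imaging of fixed, Hoechst-stained PC3M PTB-GFP cells. Cells were seeded 4 h, then exposed 16 h to compound (23 nl of library stock) in duplicate plates.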
Numbers without * were called inactive; ? = inconclusive; · = not tested or not shown; ! = a repeat was not active; [ ] = remark or other dose. Unless noted, calls come from the whole dose curve; as a rule, active = well fitted curve in the direction sought with a large enough effect; inconclusive = small, poorly fitted or top-dose-only effect, or another doubt; inactive = no such curve, though single readings can be large; an effect the other way counts as inactive or inconclusive. Unless noted, % is set by controls: 0 for no effect and ±100 for the full control effect.

SMILES	12-hLO inh	IMPase cell inh	IMPase Li cell	ALOX15B inhib	HPGD inh	PNC assembly inh
CC1CCCC(C)N1c1nnc(N)s1 (centres undefined)	-6%	·	8%	·	28µM*	51
COc1ccc(S(=O)(=O)/N=C2/NC(=O)/C(=C\c3ccco3)S2)cc1	?	·	-5%	·	28µM*	4
CCOc1ccc(NC(=S)NCCCc2ccccc2)cc1	·	·	7%	·	·	·
Cc1ccc(N2C(S)=C(C#N)C(=O)NC2c2ccco2)cc1 (centres undefined)	·	·	-4%	·	·	·
CC(=O)OC1CCC23CC1(C)CCC2C(C)(C)CC3OC(C)=O (centres undefined)	-3%	·	13%	0%	-3%	·
CCCCOc1ccc(C(=O)Nc2ccncc2)cc1	5%	2	9%[38.3 µM]	9%[2.29 µM]	-1%	-118*
Cc1ccc(S(=O)(=O)N[C@@H](Cc2ccccc2)C(=O)CCl)cc1	-4%	10	35%	-9%	20µM*	12
C/C=C/C(=O)C[C@H]1CC[C@@H](C)[C@@H](CCO)O1	·	·	10%	·	-2%	·
O=C(Nc1ccc(-n2nncc2-c2ccco2)cc1)c1cccc(F)c1	-8%	5	22%	-19%	13µM*	12
O=C(CSc1nnc(SCc2ccccc2)s1)N/N=C/C=C\c1ccco1	-3%	-2	-4%	·	16µM*	-12
Cc1ccc2c(c1)C(O)(CC(=O)/C=C/C=C/c1ccccc1)C(=O)N2 (centres undefined)	-1%	·	8%	·	-24%	-92*
Nc1ccc(O)cc1C(=O)OCC(=O)C12CC3CC(CC(C3)C1)C2	?	4	-8%[38.3 µM]	5µM*	?	?
N#Cc1c(-c2ccc(Br)cc2)nc2n(c1=O)CCCS2	-2%	2	8.9µM*	1%	28µM*	?
Cc1ccccc1NC(=O)Cc1nc(CCl)cs1	3%	·	-2%	·	20µM*	?
COC(=O)c1ccccc1NC(=O)CN(c1ccc(Cl)cc1)S(=O)(=O)c1ccc(OC)cc1	·	-1	·	·	·	·
O=C(O)c1cccc(NCc2ccncc2)c1	-4%	-8	20%[38.3 µM]	-2%	-26%	-81*
O=C(CN1CCCCCC1)Nc1ccccc1F	-5%	-11	2%	-10%	-21%	-85*
CN(C)c1ncnc2ccc(-c3cccc(NS(C)(=O)=O)c3)cc12	·	·	-1%	-8%	·	·
O=C1C2C3C=CC(C4CC34)C2C(=O)N1/N=C/c1ccc([N+](=O)[O-])o1 (centres undefined)	·	·	-1%	·	·	·
O=C(CN1CCN(Cc2ccc(F)cc2)C1=O)NCc1ccccc1	·	2	·	·	·	·
Cc1ccsc1/C=N/n1c(-c2ccco2)n[nH]c1=S	-3%	2	-3%[38.3 µM]	-16%	14µM*	?
CCC(C)/C(C)=N/NC(=O)c1ccc(COc2ccc(Cl)c(C)c2)cc1 (centres undefined)	-3%	·	7%	·	-15%	-134*
O=C(COc1ccc(/C=N/NC(=O)c2cc3ccccc3o2)cc1Cl)Nc1ccccc1	-1%	-4	2%	?	?	-119*
CSC1=C(C#N)C(c2ccc(C(C)C)cc2)CC(=O)N1 (centres undefined)	2%	8	11%[38.3 µM]	-5%	-5%	33
O=C(O)c1c(Cl)c(Cl)c(Cl)c(Cl)c1C(=O)Nc1ccc2cn[nH]c2c1	0%[11.4 µM]	·	-8%	-8%[11.4 µM]	-8%	·
SMILES	12-hLO inh	IMPase cell inh	IMPase Li cell	ALOX15B inhib	HPGD inh	PNC assembly inh
CCC(=O)NC1Cc2ccccc2C(c2ccccc2)C1 (centres undefined)	·	·	4%	·	·	·
Cc1nc(N2CCc3ccccc3C2)[nH]c(=O)c1Cc1ccccc1	·	·	-9%	·	·	·
CCN(CC)S(=O)(=O)c1cccc(-c2n[nH]c(=S)n2/N=C/c2ccc(OC)cc2)c1	-6%	·	8%	·	16µM*	17
CCOC(=O)Nc1cc(Br)c2c(c1)OCCO2	-6%	11	-1%[38.3 µM]	10%	14µM*	15
COc1cc2c(cc1OC)CN(C(=O)c1cc3ccccc3oc1=O)CC2	-1%	-1	11%[38.3 µM]	8%	-1%	-13
CCOC(=O)N/N=C/c1ccc(N(CC)CC)cc1O	0%	·	1%	·	-14%	2
CC(NC(=O)C1CCCC1)c1ccc2c(c1)OCCO2 (centres undefined)	-3%	1	-8%[38.3 µM]	-7%	-25%	-8
CCOc1cc(/C=N/NC(=O)CSc2nncn2C)ccc1OCc1ccccc1	3%	·	-4%	·	-18%	-96*
O=C1NC2c3ccccc3C(=O)N2c2c1cnn2-c1ccccc1 (centres undefined)	7%	-13	9%	·	-20%	-100*
Cc1cc(C)c(NC(=O)/C=C\C(=O)O)c([N+](=O)[O-])c1	2%	4	-5%[38.3 µM]	?	22µM*	5
N#CC1=C2SCN(Cc3ccco3)CN2C(=O)CC1c1ccc(Cl)cc1 (centres undefined)	?	16	-2%[38.3 µM]	?	11µM*	-17
Fc1ccc(CSc2nncn2NC/C=C/c2ccccc2)cc1	-5%	-9[1.84 µM]	-3%[38.3 µM]	-7%[11.4 µM]	0%	-83*
Cc1ccc(Nc2nc(C3CC3)cs2)cc1	-21%	-1	11%	·	-16%	-119*
COc1ccc(CC(=O)c2c(O)cc(O)cc2O)cc1OC	-4%	2	3%[38.3 µM]	-3%	32µM*	16
CC(C)CN1CCCC2(CCN(C(=O)c3cnccn3)CC2)C1	2%	·	26%	1%	-4%	·
COc1ccc(S(=O)(=O)Nc2nc3ccccc3s2)cc1	2%	-6	21%[38.3 µM]	2%	-12%	30
O=C(CN(CC1CCCO1)C(=O)CCC(=O)Nc1ccccn1)NCc1ccccc1 (centres undefined)	-1%	-4	-1%	·	-16%	-100*
CCn1c2ccc(OC)cc2c2nc3ccccc3nc21	-7%	15	5%	·	-15%	193
COc1ccc(CCN(C)CCC[C@@](C#N)(c2cc(OC)c(OC)c(OC)c2)C(C)C)cc1OC	-3%	9	·	27%	·	·
CC(C)CC1(C(=O)NCC2CC2)C=CCN1C(=O)c1ccccc1 (centres undefined)	-7%	·	10%	7%	18µM*	·
COc1ccc(NC(=O)/C(=C\c2cc(OC)c(OC)cc2[N+](=O)[O-])NC(=O)c2ccccc2)cc1	7%	4	-8%[38.3 µM]	-7%	32µM*	20
C[C@@](N)(Cc1ccc(O)cc1)C(=O)O	4%	6	0%	-3%	-11%	·
C(/C=C\c1ccccc1)=Nc1ccc2c(c1)Cc1ccccc1-2	0%[11.4 µM]	·	-8%	-8%[11.4 µM]	-17%	·
CC(Sc1nnc(NCc2ccccc2)s1)C(=O)Nc1ccc2c(c1)C(=O)c1ccccc1C2=O (centres undefined)	-3%	·	1%	·	14µM*	-24
Cc1cc(C)cc(C(=O)N2CCCCCC2)c1	5%	4	-15%[38.3 µM]	2%	16µM*	0
COc1cc(C#CC#CCN2CCCCC2)ccc1O	3%	5	-3%[38.3 µM]	20%	14µM*	?
